# BoNT-A LC inh2 = BoNT/A light chain protease inhibitors, primary screen, biochemical, flow cytometry, MLPCN library. inhibition, % at 10 µM. 0.17% of 360,000 active. multiplex microsphere protease substrate cleavage; also: plate controls were buffer without enzyme for full effect and enzyme alone for no effect
# Autofluor counter = compound fluorescence in toxin protease inhibitor counterscreen; 3.1% of 360,000 active; AID 624483; fluorescence intensity (no concentration beside the values); compound autofluorescence counterscreen, microsphere flow cytometry; active compounds read high; in the data active = fluorescence intensity above about 16000; inconclusive = no clear call, values can overlap the other calls
# Anthrax LF inh2 = Bacillus anthracis LF protease inhibitors, primary screen, biochemical, multiplex microsphere, MLPCN library; inhibition, % at 10 µM; multiplex microsphere protease cleavage assay; 0.12% of 360,000 active; also: plate controls were buffer without enzyme for full effect and enzyme alone for no effect
# Target sequence (P15917 whole entry, looked up): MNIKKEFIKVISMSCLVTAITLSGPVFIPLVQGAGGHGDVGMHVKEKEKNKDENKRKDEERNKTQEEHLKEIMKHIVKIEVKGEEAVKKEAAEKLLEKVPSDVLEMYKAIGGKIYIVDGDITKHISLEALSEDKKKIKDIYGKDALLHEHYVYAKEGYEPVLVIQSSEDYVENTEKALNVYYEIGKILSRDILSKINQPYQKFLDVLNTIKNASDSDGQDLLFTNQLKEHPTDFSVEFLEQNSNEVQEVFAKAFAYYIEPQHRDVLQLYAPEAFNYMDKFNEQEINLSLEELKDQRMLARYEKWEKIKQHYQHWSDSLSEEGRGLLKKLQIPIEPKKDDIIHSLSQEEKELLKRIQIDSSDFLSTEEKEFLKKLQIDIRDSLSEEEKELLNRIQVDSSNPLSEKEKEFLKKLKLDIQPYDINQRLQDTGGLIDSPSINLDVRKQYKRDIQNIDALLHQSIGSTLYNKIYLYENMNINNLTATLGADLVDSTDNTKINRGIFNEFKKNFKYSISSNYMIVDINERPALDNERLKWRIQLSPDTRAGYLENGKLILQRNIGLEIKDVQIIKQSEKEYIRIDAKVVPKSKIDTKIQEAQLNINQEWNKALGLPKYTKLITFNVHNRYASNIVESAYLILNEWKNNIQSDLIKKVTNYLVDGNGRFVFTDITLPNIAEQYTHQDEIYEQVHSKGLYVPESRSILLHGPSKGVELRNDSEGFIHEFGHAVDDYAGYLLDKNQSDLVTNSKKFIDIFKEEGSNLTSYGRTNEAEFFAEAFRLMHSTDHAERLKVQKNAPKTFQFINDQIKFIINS
# BoNT F protease = BoNT/F light chain protease inhibitors, primary screen, biochemical, flow cytometry, MLPCN library | Botulinum neurotoxin type F light chain protease (Clostridium botulinum) | Multiplex microsphere protease cleavage assay | inhibition, % at 10 µM | 0.22% of 360,000 active | AID 588497, 2011; in the data active = inhibition above about 35%, passing the limit was not always enough; inconclusive = no clear call, values can overlap the other calls; also: plate controls were buffer without enzyme for full effect and enzyme alone for no effect
# Active calls of the source: *; ? = inconclusive; ! = a repeat was not active. In the library only some 3.5% were active in any assay of this set; here they are far more common. Rule as the data show it, unless noted: active = inhibition above about 30%; inconclusive = no clear call, values can overlap the other calls; inactive = below that.
SMILES,BoNT-A LC inh2,Autofluor counter,Anthrax LF inh2,BoNT F protease
Cc1cc(NC(=O)/C(C#N)=C\c2ccc(-c3ccc(SC(F)F)cc3)o2)n(-c2ccccc2)n1,-0.8,4508,-7.2,6.1
CCN(CC)S(=O)(=O)c1ccc(C(=O)O)cc1,0.7,5715,-1.4,-4.9
Cc1cc(N2C(=O)C3C4c5ccccc5C(c5ccccc54)C3C2=O)no1 (configuration not stated),2.3,21886*,-3.4,2.9
FC(F)(F)c1cc(Oc2ccccc2Cl)nc(-c2ccccn2)n1,1.7,21573*,-1.3,0.3
OC[C@@H]1CN(Cc2ccncc2)C[C@H](n2cnc3c(NCc4ccncc4)ncnc32)O1,-0.4,4036,-2.9,3.4
COc1ccc(S(=O)(=O)N2CCC(C)CC2)cc1N(C)S(=O)(=O)c1ccccc1,-1.8,6507,-2.2,13.5
Cc1cc(C)n(CCc2nc(-c3ccco3)cs2)n1,3.3,19796*,0.6,4.9
CC(C)(C)c1ccc(C(=O)NC(Cc2ccccc2)C(=O)O)cc1 (configuration not stated),-1.2,22268*,-1.9,-1.5
N/C(=N\OC(=O)c1ccc2ccccc2c1)c1ccccc1Cl,0.7,4955,-2.6,5.7
Cc1ccc(S(=O)(=O)N2CCC(C(=O)N3CCC[C@H]3C(=O)NCc3ccco3)CC2)cc1,-0.9,16928*,-1.7,-0.1
CCOc1ccc(-n2c(=S)sc3c(=O)[nH]c(SCC(=O)NCc4ccco4)nc32)cc1,?,20051*,-0.5,3.8
COc1ccc(N(CC(=O)Nc2cc(C(=O)O)ccc2C)S(=O)(=O)c2c(C)noc2C)cc1,-1.9,16981*,-9.0,-2.7
O=C(CN1C(=O)COc2ccccc21)N1CCCC1,-0.4,3415,0.5,0.5
COc1ccc(C(=O)ON=C2CCN(c3ccc([N+](=O)[O-])cc3)CC2)cc1,0.7,5549,-7.3,0.0
Cc1cc(C)n2nc(C(=O)N3CCOCC3)nc2n1,-0.1,8807,-4.3,6.4
Cc1cccc(C)c1Cn1c(C)c(C(=O)NCc2ccc([N+](=O)[O-])cc2)sc1=O,-0.4,5685,-4.1,-12.3
FC(F)(F)c1cc(Oc2ccc(Cl)cc2)nc(-c2ccccn2)n1,-3.3,23289*,-2.0,-8.0
CNC(=O)c1cc2c(s1)CCCCCC2,1.5,10973,1.2,5.1
OCCN(Cc1ccccc1)Cc1ccc(F)c(F)c1,1.2,20266*,-0.2,3.2
O=S(=O)(Nc1ccc2c(c1)nc1n2CCN(Cc2ccccc2)C1)c1ccccc1,3.1,7297,-12.1,-15.2
O=C(Nc1ccc2c(c1)C(=O)NC2=O)c1cccc(C(F)(F)F)c1,-1.2,5897,0.3,-2.3
CCOC(=O)CSc1nc2ccsc2c(=O)n1C1CCN(C(=O)OCC)CC1,-0.1,8035,-3.6,0.1
Cn1c(=O)c2c(nc(NCCCO)n2Cc2cccc(Br)c2)n(C)c1=O,?,18885*,-0.7,4.5
CN1CCN(C(=O)CCn2c(=S)[nH]c3ccccc3c2=O)CC1,-0.2,2856,-7.8,3.8
Cc1noc(C)c1S(=O)(=O)NC(=O)C1(C)CCN1C(=O)c1ccc(C2CCCCC2)cc1 (configuration not stated),-0.3,3003,-3.3,-2.5
SMILES,BoNT-A LC inh2,Autofluor counter,Anthrax LF inh2,BoNT F protease
COc1ccc(Br)cc1CN(C)C(=O)c1ccccc1SCC(=O)N1CCCC1,4.2,?,-0.4,4.9
COc1cnc(-c2ccccn2)nc1Oc1ccc(Cl)c2ccccc12,-3.9,17538*,-1.9,-7.6
CC(=O)N1c2ccccc2Oc2cc3ccccc3cc21,0.7,6722,-4.6,-6.7
CCC(Oc1cc(Cl)ccc1Cl)C(=O)NNC(=O)CCC(=O)O (configuration not stated),-0.4,2944,-1.8,-4.5
O=C(C(=O)N1CCCCCC1)c1c[nH]c2ccccc12,-0.6,3124,-15.8,?
O=C1C=CC(c2c[nH]c3ccccc23)CC1 (configuration not stated),-1.3,4388,-0.9,-3.3
CCN(CC)C(=O)c1ccc(-c2nnc(Nc3ccc(O)cc3)c3ccccc23)cc1,-5.0,4659,-1.0,6.2
CC1(O)c2ccccc2C(=O)N1Cc1ccccc1 (configuration not stated),-2.5,17655*,0.6,-2.1
Cc1ccc(-c2nc3cc(NS(=O)(=O)c4ccc(C)cc4)ccc3o2)cc1,7.3,20631*,-7.6,5.3
CC(=O)Nc1ccc(S(=O)(=O)N2CCCN(S(=O)(=O)c3ccc(C)cc3)CC2)cc1,-9.8,27039*,-2.5,-14.8
Brc1c(CSc2nncn2-c2ccccc2)nc2sccn12,3.2,19506*,-5.5,4.9
CC(C)(C)OC(=O)N1CCCC(C(=O)Nc2ccc(C(=O)NC3CC3)cc2)C1 (configuration not stated),-0.1,3991,1.0,-3.2
C=Cc1c(C)c2cc3[nH]c(cc4nc(cc5nc(cc1[nH]2)C(C)=C5CCC(=O)O)C(CCC(=O)O)=C4C)c(C)c3C=C,42.9*!,6983,7.5,-8.9
Cc1nc2scc(-c3cccs3)c2c(=O)[nH]1,-4.2,25937*,-1.3,-6.9
CC(=O)c1cccc(-c2ccnc3c2CC(C(=O)NCc2cccs2)O3)c1 (configuration not stated),-1.6,2983,-16.8,-30.9
FC(F)(F)c1cccc(Cn2nnnc2-c2cc(Cl)cc(Cl)c2)c1,?,16997*,-1.5,-3.4
CC(C)N1C(=O)S/C(=C/c2cccnc2)C1=O,?,22160*,-3.2,2.4
CCOc1c(Cl)cc(C(=O)Nc2ccccc2C(=O)O)cc1Cl,?,19009*,-2.8,1.7
CNc1oc(Cc2cccc3ccccc23)nc1C#N,-3.8,17571*,-4.4,-4.5
CCOc1cc(NC(=S)Nc2ccccc2)c(OCC)cc1NC(=O)c1ccc(OC)cc1,6.5,18966*,-11.5,8.7
O=C(CSc1nnc(CNC(=O)c2cccs2)o1)Nc1ccc(Br)cc1,-0.4,5960,1.1,-5.4
N=Cc1c(O)n(-c2cccc(Cl)c2)c(=O)[nH]c1=O,-1.2,23754*,-2.1,-1.6
Cc1oc(-c2cccc(Cl)c2)nc1CN1CCC(C(=O)NCc2cccnc2)CC1,0.9,22980*,-6.2,-2.5
Cc1nnc(SCc2cccc(CSc3nnc(C)s3)c2)s1,0.3,3886,1.6,2.9
C=CCSC1=C(C#N)C2(CCCCC2)C(C#N)C(=O)N1 (configuration not stated),?,19902*,1.2,2.0
SMILES,BoNT-A LC inh2,Autofluor counter,Anthrax LF inh2,BoNT F protease
O=C(O)CSc1nnc(-c2ccc3c(c2)OCO3)o1,1.0,16221*,0.8,-1.5
Nc1ncnc2c1ncn2[C@@H]1O[C@H](C(=O)N2CCC[C@@H]2C(=O)OCc2ccccc2)[C@@H](O)[C@H]1O,-0.3,4467,0.1,6.1
Cc1ccc(C(C(=O)NC2CCCC2)N(C(=O)c2csnn2)c2ccccc2)o1 (configuration not stated),-2.4,3859,-9.9,15.4
Cc1nc2nc(C)c(CCC(=O)NC(C)c3ccc4c(c3)OCCO4)c(C)n2n1 (configuration not stated),0.5,3157,1.9,-0.3
O=C/C(=C\Nc1ccccn1)c1nc2ccccc2o1,?,17474*,-1.0,-6.2
C=CCNc1cc(C(F)(F)F)nc(-c2ccccn2)n1,1.4,19805*,-1.0,1.2
O=C(NCC1CCCO1)c1cnc(Cl)c(Cl)c1 (configuration not stated),1.7,3554,32.1*,13.9
COc1cc(Cl)c(NS(=O)(=O)c2cc3[nH]c(=O)c(=O)[nH]c3cc2C)c(OC)c1,1.9,4026,0.1,-8.2

# Bioassay records deposited in PubChem by NMMLSC.
